Source: article PMC7862700, “An all-to-all approach to the identification of sequence-specific readers for epigenetic DNA modifications on cytosine”

Assays:
Assay in all cases: DAPPL (digital affinity profiling via proximity ligation, sequencing); 10 mM Tris-HCl pH 7.5, 50 mM NaCl, 1 mM DTT, 4% glycerol, room temperature, 30 min; GST-TFs on glutathione beads, 16-mer random dsDNA library, 0.1% formaldehyde crosslink after washing; high values mean tight binding
Conditions in all cases: protein: recombinant; tags: N-terminal GST; dsDNA, one strand shown
[1] = molecular target: T1, FLI1 (Homo sapiens, UniProt Q01543 1-452)
T1 sequence: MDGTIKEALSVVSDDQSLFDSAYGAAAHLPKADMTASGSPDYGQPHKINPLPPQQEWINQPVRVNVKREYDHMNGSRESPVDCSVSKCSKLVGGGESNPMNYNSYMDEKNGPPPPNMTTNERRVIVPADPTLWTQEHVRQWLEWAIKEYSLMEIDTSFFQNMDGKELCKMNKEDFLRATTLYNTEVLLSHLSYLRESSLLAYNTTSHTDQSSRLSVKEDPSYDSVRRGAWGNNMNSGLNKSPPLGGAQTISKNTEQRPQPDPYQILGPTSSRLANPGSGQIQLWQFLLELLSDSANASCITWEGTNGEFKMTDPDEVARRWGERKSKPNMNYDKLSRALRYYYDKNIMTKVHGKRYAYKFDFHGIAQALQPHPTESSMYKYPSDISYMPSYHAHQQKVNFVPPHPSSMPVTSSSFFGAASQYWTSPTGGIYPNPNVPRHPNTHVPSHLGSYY
How it was run: (§1)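 After expression in yeast as GST fusions, human transcription factors were bound to glutathione beads, DNA-barcoded and mixed with a tag-only sample. The pools were incubated with 200 nmole of a 16-mer random double-stranded DNA library in Tris/NaCl/DTT/glycerol buffer (30 min, room temperature), washed and crosslinked with 0.1% formaldehyde. Proximity ligation with BsaI/T4 ligase ran for 1 h at 37 °C, before PCR amplification and sequencing on an Illumina NextSeq500. Binding signal is a hexamer's read frequency for a factor divided by its frequency for the tag-only sample.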

[2] = molecular target: T2, ELK1 (Homo sapiens, UniProt P19419 1-428)
T2 sequence: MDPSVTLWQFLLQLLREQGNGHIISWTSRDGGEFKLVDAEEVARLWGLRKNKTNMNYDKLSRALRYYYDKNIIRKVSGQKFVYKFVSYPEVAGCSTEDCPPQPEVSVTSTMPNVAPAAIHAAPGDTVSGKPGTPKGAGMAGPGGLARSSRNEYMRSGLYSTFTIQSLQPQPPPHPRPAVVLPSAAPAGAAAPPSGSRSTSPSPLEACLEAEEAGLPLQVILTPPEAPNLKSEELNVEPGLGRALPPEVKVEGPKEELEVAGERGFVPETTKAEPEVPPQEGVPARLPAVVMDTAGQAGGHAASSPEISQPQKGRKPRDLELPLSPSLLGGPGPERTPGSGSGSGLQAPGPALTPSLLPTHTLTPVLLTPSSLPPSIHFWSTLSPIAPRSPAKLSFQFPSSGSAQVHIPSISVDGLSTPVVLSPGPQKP
How it was run: as §1

[3] = molecular target: T3, GABPA (Homo sapiens, UniProt Q06546 1-454)
T3 sequence: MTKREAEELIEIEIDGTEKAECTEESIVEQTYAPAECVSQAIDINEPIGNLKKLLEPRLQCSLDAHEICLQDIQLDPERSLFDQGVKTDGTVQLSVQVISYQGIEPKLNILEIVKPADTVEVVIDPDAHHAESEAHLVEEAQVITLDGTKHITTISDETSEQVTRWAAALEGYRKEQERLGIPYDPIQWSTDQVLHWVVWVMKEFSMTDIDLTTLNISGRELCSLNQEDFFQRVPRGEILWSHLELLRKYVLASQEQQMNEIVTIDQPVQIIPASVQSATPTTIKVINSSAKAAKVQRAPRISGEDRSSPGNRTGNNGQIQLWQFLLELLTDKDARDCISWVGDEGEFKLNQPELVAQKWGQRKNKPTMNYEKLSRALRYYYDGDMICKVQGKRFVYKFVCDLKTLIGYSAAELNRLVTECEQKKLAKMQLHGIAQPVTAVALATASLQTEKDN
How it was run: as §1

[4] = molecular target: T4, ERG (Homo sapiens, UniProt P11308 1-479)
T4 sequence: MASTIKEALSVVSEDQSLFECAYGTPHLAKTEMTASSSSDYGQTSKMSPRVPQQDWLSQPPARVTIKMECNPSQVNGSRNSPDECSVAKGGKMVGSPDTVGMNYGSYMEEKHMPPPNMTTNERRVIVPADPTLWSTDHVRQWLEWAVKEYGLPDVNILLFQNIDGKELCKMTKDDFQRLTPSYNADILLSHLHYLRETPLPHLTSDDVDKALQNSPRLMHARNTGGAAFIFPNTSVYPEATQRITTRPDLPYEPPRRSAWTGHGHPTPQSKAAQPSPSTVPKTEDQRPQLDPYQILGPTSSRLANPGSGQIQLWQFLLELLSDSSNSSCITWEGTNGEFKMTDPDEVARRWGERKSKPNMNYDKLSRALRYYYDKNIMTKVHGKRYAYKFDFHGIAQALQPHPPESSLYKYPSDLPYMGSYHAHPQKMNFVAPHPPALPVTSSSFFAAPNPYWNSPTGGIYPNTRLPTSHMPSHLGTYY
How it was run: as §1

[5] = molecular target: ELF1 (Homo sapiens, UniProt P32519 1-619)
How it was run: as §1

[6] = molecular target: T5, EHF (Homo sapiens, UniProt Q9NZC4 1-300)
T5 sequence: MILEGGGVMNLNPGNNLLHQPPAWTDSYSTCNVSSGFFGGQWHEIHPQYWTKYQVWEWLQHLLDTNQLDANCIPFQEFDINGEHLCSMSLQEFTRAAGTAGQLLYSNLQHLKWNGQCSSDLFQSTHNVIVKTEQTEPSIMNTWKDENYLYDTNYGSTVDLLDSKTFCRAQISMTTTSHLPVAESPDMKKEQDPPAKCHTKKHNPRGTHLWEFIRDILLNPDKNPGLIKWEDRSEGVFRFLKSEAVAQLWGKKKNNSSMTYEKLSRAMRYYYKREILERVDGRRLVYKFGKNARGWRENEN
How it was run: as §1

[7] = molecular target: SPI1 (Homo sapiens, UniProt P17947 1-270)
How it was run: as §1

[8] = molecular target: SPIB (Homo sapiens, UniProt Q01892 1-262)
How it was run: as §1

[9] = molecular target: T6, ELK3 (Homo sapiens, UniProt P41970 1-407)
T6 sequence: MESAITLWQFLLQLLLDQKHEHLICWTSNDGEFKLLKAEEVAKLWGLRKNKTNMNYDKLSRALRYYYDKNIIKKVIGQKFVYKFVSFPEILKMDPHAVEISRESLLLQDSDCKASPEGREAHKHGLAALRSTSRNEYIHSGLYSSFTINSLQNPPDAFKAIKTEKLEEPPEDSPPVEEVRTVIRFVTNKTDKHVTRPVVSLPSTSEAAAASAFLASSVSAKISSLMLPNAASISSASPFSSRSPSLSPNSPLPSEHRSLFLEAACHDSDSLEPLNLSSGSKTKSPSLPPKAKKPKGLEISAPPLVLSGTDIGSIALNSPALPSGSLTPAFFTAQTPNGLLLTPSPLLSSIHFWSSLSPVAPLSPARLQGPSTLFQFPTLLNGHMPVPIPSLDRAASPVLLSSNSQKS
How it was run: as §1

[10] = molecular target: T7, FEV (Homo sapiens, UniProt Q99581 1-238)
T7 sequence: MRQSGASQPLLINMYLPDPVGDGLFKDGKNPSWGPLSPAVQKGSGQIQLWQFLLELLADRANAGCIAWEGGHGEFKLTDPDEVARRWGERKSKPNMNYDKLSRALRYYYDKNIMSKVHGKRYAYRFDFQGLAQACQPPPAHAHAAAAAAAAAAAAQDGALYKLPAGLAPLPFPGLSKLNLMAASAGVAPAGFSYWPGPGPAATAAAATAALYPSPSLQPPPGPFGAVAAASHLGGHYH
How it was run: as §1

[11] = molecular target: ETV5 (Homo sapiens, UniProt P41161 1-510)
How it was run: as §1

[12] = molecular target: T8, SPIC (Homo sapiens, UniProt Q8N5J4 1-248)
T8 sequence: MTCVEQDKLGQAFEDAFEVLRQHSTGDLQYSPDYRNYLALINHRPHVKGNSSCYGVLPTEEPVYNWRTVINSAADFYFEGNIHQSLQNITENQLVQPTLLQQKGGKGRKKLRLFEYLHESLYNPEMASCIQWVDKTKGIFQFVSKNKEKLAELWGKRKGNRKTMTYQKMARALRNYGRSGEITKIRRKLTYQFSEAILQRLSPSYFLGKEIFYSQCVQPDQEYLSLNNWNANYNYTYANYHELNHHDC
How it was run: as §1

[13] = molecular target: ELF4 (Homo sapiens, UniProt Q99607 1-663)
How it was run: as §1

[14] = molecular target: ETV1 (Homo sapiens, UniProt P50549 1-477)
How it was run: as §1

[15] = molecular target: T9, ERF (Homo sapiens, UniProt P50548 1-548)
T9 sequence: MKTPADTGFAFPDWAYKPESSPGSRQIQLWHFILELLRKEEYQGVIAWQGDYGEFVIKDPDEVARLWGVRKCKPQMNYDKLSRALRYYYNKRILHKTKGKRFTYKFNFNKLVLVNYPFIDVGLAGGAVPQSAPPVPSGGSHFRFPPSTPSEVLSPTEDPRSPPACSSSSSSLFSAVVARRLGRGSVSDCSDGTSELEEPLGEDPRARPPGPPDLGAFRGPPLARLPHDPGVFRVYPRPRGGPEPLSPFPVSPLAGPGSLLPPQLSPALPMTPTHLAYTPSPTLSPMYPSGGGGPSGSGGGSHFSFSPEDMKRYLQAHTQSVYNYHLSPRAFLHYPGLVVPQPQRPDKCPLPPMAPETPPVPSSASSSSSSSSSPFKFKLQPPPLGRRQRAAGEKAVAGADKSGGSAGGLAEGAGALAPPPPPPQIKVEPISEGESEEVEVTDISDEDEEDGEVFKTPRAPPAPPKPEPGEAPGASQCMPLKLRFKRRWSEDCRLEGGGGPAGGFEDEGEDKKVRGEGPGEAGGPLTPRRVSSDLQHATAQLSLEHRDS
How it was run: as §1

[16] = molecular target: T10, ETV3L (Homo sapiens, UniProt Q6ZN32 1-361)
T10 sequence: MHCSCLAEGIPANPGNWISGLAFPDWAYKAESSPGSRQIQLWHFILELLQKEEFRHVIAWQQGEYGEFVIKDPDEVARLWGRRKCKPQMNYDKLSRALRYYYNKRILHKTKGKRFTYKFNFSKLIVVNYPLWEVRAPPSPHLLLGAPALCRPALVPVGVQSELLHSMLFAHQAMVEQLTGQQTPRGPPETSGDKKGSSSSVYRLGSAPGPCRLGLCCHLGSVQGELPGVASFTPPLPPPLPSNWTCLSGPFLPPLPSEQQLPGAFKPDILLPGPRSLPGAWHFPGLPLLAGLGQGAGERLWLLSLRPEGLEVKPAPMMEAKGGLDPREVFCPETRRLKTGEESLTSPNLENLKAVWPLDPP
How it was run: as §1

[17] = molecular target: T11, ETS2 (Homo sapiens, UniProt P15036 1-469)
T11 sequence: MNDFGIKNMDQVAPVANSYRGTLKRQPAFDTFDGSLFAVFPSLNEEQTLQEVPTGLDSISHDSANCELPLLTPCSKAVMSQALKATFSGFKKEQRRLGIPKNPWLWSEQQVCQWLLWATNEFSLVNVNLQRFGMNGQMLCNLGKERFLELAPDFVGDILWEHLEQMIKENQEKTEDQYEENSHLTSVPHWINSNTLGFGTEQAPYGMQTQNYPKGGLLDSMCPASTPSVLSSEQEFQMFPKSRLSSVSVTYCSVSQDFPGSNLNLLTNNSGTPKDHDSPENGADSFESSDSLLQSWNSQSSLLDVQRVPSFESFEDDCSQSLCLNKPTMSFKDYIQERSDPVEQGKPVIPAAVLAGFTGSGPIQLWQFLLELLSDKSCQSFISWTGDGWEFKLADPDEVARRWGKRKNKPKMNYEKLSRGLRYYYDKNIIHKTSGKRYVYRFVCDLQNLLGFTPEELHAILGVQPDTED
How it was run: as §1

[18] = molecular target: T12, SPDEF (Homo sapiens, UniProt O95238 1-335)
T12 sequence: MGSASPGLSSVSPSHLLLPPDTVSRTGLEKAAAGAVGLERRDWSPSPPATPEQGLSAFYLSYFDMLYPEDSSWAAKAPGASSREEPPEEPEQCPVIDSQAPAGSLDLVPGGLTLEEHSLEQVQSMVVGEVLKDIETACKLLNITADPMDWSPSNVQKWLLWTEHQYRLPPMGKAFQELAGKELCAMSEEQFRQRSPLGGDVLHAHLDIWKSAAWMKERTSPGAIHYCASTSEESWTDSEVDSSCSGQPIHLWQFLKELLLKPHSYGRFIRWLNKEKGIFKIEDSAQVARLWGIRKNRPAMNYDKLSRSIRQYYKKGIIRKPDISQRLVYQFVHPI
How it was run: as §1

[19] = molecular target: T13, ETV3 (Homo sapiens, UniProt P41162-2 1-143)
T13 sequence: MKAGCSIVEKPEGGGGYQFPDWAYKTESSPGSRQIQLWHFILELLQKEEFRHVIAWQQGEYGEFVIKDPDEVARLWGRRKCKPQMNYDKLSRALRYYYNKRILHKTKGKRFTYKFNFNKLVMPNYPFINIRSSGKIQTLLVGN
How it was run: as §1

[20] = molecular target: ETV6 (Homo sapiens, UniProt P41212 1-452)
How it was run: as §1

Sequence of ETV5 (P41161 whole entry): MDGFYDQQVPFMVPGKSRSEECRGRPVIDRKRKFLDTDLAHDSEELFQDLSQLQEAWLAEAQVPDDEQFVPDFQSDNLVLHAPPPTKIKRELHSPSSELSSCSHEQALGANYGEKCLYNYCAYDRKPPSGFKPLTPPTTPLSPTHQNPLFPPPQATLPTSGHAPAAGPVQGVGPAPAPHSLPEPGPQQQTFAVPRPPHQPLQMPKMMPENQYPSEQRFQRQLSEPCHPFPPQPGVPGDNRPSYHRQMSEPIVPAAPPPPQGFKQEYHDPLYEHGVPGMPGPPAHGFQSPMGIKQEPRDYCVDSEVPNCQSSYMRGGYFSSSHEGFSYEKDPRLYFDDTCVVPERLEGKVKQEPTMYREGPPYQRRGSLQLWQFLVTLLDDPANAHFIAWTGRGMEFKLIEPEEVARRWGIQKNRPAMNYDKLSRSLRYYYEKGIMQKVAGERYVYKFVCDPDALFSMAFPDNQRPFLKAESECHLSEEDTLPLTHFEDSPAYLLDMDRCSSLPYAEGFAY
Sequence of ELF4 (Q99607 whole entry): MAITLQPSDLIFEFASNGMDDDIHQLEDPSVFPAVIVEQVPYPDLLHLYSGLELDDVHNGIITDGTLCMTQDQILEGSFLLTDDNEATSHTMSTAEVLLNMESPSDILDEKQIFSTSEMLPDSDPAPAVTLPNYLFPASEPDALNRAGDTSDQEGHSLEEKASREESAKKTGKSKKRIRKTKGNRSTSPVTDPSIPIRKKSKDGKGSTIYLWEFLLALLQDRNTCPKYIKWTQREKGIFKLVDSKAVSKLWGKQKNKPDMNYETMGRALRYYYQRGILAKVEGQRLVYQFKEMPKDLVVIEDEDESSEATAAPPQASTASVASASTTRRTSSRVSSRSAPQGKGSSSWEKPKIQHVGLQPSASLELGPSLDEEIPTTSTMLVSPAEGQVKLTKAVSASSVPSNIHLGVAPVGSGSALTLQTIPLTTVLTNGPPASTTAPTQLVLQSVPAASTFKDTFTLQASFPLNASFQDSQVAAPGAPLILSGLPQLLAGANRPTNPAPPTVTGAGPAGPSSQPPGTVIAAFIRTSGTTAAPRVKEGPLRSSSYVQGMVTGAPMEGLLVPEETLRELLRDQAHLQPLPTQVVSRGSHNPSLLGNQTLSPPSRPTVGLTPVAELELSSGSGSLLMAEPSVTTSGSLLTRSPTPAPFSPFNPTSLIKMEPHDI
Sequence of SPIB (Q01892 whole entry): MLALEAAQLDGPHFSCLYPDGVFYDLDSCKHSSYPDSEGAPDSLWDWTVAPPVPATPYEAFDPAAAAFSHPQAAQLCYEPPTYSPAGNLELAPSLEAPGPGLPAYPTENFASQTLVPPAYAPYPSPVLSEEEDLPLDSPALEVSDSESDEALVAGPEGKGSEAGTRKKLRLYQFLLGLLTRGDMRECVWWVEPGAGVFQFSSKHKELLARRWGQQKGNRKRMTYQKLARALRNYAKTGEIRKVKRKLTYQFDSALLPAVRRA
Sequence of ETV6 (P41212 whole entry): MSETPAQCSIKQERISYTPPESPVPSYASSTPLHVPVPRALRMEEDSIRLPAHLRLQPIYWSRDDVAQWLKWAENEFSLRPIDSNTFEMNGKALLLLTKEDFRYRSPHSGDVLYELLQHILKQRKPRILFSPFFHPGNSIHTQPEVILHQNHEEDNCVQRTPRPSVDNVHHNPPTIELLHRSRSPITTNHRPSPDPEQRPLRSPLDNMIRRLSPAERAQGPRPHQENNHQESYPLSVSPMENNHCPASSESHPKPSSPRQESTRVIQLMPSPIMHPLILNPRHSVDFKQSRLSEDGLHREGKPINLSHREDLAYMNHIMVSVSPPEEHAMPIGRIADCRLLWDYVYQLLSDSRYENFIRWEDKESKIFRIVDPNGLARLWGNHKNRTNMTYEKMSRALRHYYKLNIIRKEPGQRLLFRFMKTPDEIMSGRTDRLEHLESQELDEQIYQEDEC
Sequence of ELF1 (P32519 whole entry): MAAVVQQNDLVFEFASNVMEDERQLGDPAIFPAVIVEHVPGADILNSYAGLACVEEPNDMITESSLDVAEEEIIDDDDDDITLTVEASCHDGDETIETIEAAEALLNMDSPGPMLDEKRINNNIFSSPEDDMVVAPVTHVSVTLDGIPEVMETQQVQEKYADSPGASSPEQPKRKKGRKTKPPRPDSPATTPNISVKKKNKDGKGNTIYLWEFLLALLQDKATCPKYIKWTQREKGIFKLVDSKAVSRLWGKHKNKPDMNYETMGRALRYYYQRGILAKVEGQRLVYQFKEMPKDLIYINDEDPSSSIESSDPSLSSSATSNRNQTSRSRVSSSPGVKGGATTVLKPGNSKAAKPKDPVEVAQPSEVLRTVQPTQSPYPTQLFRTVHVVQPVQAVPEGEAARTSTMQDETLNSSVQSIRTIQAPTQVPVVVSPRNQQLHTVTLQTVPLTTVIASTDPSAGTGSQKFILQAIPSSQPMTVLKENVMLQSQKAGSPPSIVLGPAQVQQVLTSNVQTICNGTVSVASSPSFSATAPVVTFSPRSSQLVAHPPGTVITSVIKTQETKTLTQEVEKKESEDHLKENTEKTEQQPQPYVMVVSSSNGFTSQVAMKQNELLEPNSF
Sequence of ETV1 (P50549 whole entry): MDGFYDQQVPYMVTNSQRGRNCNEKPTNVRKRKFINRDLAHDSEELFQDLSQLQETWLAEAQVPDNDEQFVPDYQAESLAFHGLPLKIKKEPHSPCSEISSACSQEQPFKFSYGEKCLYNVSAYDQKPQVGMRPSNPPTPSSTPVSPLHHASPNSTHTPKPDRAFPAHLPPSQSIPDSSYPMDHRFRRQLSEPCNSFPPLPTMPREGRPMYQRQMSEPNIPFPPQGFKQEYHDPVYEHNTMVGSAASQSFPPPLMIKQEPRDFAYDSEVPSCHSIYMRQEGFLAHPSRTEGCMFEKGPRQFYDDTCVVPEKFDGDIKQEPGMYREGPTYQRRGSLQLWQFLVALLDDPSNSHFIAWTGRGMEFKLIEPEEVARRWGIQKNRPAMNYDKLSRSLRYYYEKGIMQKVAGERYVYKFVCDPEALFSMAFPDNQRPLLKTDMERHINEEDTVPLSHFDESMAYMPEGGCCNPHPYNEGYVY

CCACCT
binding signal [1]: 1.16 fold enrichment (6-mer frequency, TF over GST control) | binding signal [2]: 1.12 fold enrichment (6-mer frequency, TF over GST control) | binding signal [3]: 1.1 fold enrichment (6-mer frequency, TF over GST control) | binding signal [4]: 1.11 fold enrichment (6-mer frequency, TF over GST control) | binding signal [5]: 1.15 fold enrichment (6-mer frequency, TF over GST control) | binding signal [6]: 1.21 fold enrichment (6-mer frequency, TF over GST control) | binding signal [7]: 1.11 fold enrichment (6-mer frequency, TF over GST control) | binding signal [8]: 1.07 fold enrichment (6-mer frequency, TF over GST control) | binding signal [9]: 1.06 fold enrichment (6-mer frequency, TF over GST control) | binding signal [10]: 1.17 fold enrichment (6-mer frequency, TF over GST control) | binding signal [11]: 1.07 fold enrichment (6-mer frequency, TF over GST control) | binding signal [12]: 1.19 fold enrichment (6-mer frequency, TF over GST control) | binding signal [13]: 1.15 fold enrichment (6-mer frequency, TF over GST control) | binding signal [14]: 1.07 fold enrichment (6-mer frequency, TF over GST control) | binding signal [15]: 1.13 fold enrichment (6-mer frequency, TF over GST control) | binding signal [16]: 1.08 fold enrichment (6-mer frequency, TF over GST control) | binding signal [17]: 1.1 fold enrichment (6-mer frequency, TF over GST control) | binding signal [18]: 1.19 fold enrichment (6-mer frequency, TF over GST control) | binding signal [19]: 1.08 fold enrichment (6-mer frequency, TF over GST control) | binding signal [20]: 1.06 fold enrichment (6-mer frequency, TF over GST control)
